Data taken from PubChem BioAssay (NCI).
Compounds without any hit were thinned out: in the full panel of roughly 83,000, 20% have a hit.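 Compound tested at a single concentration for 48 hours in 96-well plates; a percent growth value below 10 was scored as active.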 The source made the active and inactive calls.

What was measured:
Assay in all cases: NCI-60 one-dose screen, 48 h (100 = growth as untreated, 0 = no growth, -100 = all killed)
Conditions in all cases: 10 µM
[1] = system: SR leukemia
[2] = system: RPMI-8226 leukemia
[3] = system: OVCAR-8 ovarian
[4] = system: OVCAR-5 ovarian
[5] = system: OVCAR-4 ovarian
[6] = system: SK-OV-3 ovarian
[7] = system: IGROV1 ovarian
[8] = system: OVCAR-3 ovarian
[9] = system: HS 578T breast
[10] = system: NCI/ADR-RES ovarian
[11] = system: T-47D breast
[12] = system: MDA-MB-435 melanoma
[13] = system: SW-620 colon
[14] = system: MCF7 breast
[15] = system: HCT-116 colon
[16] = system: HCC-2998 colon
[17] = system: KM12 colon
[18] = system: BT-549 breast

Measured: growth

N#CCc1csc(Cc2ccccc2)n1
inactive: [1] 98.6% | [2] 99% | [3] 106% | [4] 110% | [5] 121% | [6] 104% | [7] 108% | [8] 106% | [9] 99.1% | [10] 97.3% | [11] 103% | [12] 111% | [13] 103% | [14] 90.1% | [15] 106% | [16] 104% | [17] 101%

O=C(COc1cccc(/C=C2\CSc3ccccc3C2=O)c1)c1ccc(Cl)cc1
active: [1] -60.7% | [2] -64.5% | [3] -4.69% | [9] -25.5% | [10] 7.16% | [18] -77.5% | [12] -14.8% | [13] -100% | [14] -89.2% | [15] -57.8%
inactive: [4] 19.5% | [5] 80.9% | [6] 104% | [8] 57.5% | [11] 57.8%

COc1ccc2nc3cc(Cl)ccc3c(N)c2c1
active: [1] -39.1% | [2] -1.72% | [3] -44.4% | [4] -91.8% | [5] -98% | [6] -97.7% | [7] -33% | [8] -93.7% | [10] -97.2% | [11] -82% | [18] -95.6% | [12] -74.2% | [13] -70.2% | [15] -99.2% | [16] -99% | [17] -84.3%

CC(=O)OC1C=CC(OC(C)=O)O1 (configuration not stated)
inactive: [1] 101% | [2] 92.4% | [3] 94.2% | [4] 101% | [5] 97.5% | [6] 91.8% | [7] 89.8% | [8] 102% | [9] 87.4% | [10] 99.2% | [11] 88.1% | [12] 96% | [13] 82% | [14] 87.9% | [15] 84.3% | [16] 103% | [17] 101%

COc1cc(C2CC(c3ccccc3)=NN2C(C)=O)cc(OC)c1OC (configuration not stated)
inactive: [1] 28.1% | [2] 81.7% | [3] 51.2% | [4] 92.3% | [5] 78.5% | [6] 47.5% | [7] 24.6% | [9] 48.4% | [10] 11.1% | [11] 34.1% | [13] 19.1% | [14] 14.6% | [15] 19.3% | [16] 49.7% | [17] 18.4%
active: [8] -10.7% | [12] -29.4%

CCOC(=O)N/N=C/c1ccc(OC)c(OC)c1
inactive: [1] 105% | [2] 102% | [3] 102% | [4] 112% | [5] 110% | [6] 114% | [7] 110% | [8] 128% | [10] 116% | [11] 105% | [18] 106% | [12] 106% | [13] 109% | [14] 98.7% | [15] 102% | [16] 114% | [17] 117%

Nc1ncc(-c2cnn(C3CCNCC3)c2)cc1-c1nc2ccccc2o1
active: [1] -74.7% | [2] -56% | [3] 9.55% | [6] 3.49% | [7] -14.5% | [8] -62.4% | [9] -14.7% | [11] -4.42% | [12] -55.5% | [13] -60.4% | [15] -2.99% | [17] -81.3%
inactive: [4] 34.6% | [5] 35.8% | [10] 42.8% | [14] 11.6% | [16] 14.2%

Nc1nccc(OCCO)n1
inactive: [1] 95.9% | [2] 108% | [3] 109% | [4] 101% | [5] 109% | [6] 102% | [7] 107% | [8] 105% | [9] 107% | [10] 103% | [11] 94.1% | [12] 104% | [13] 107% | [14] 91.2% | [15] 97.8% | [16] 97.4% | [17] 97.8%

CCN(CC)CCNc1ccc(C)c2sc3cc(Cl)ccc3c(=O)c12
active: [1] -30.4% | [2] -4.34% | [12] -44.8% | [13] 2.58%
inactive: [3] 45.9% | [4] 64.3% | [5] 52.1% | [6] 64.2% | [7] 20.4% | [8] 59.1% | [9] 43.3% | [10] 51.1% | [11] 33.1% | [14] 19.8% | [15] 11.4% | [16] 23.3% | [17] 32.2%

COC(=O)c1c[nH]c2cc(OC(C)C)c(OC(C)C)cc2c1=O
inactive: [1] 97% | [2] 96.9% | [3] 58.8% | [4] 106% | [5] 109% | [6] 55.2% | [7] 139% | [8] 113% | [10] 101% | [11] 103% | [18] 112% | [12] 106% | [13] 105% | [14] 84.8% | [15] 102% | [16] 104% | [17] 106%
